This passage reports outcome and Potency results from PubChem BioAssay (Tox21).

Each structure is given as a SMILES string. Several values for one entry are separate records, joined by “and”; a condition that tells them apart may be missing. Equal entries are not always repeated. Results filed as inconclusive are left out. Activity calls are given as the source filed them. Unless noted, the call rests on the fitted dose curve; in most records, active means well fitted curve in the direction sought with a large enough effect in the repeat runs; inconclusive means weak or mixed curves; inactive means no such curve, though single readings can be large; an effect the other way counts as inactive or inconclusive.

Test [1] is described as follows: qHTS assay to identify small molecule agonists of the sonic hedgehog signaling (Shh) pathway (AID 1259368; calls by dose curve;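 further: NIH/3T3-derived 3T3Gli1-Luc cells carrying a stable Gli1-driven firefly luciferase reporter; series mostly up to about 92 µM; nearly all actives have a fitted effect of over 15% in size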). A digest of the protocol: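 Cells of a mouse NIH/3T3 clone stably expressing luciferase under the Gli1 transcriptional response element are exposed to test chemicals for 24 hr at 37 C. Pathway activation is detected as a rise in luminescence.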
A general note: qHTS replaces the single test concentration by a dilution series.

Test [2] can be described thus: qHTS assay to identify small molecule antagonists of the sonic hedgehog signaling (Shh) pathway (AID 1259369; calls by dose curve; further: nearly all actives have a fitted effect of over 45% in size; further: potency means the concentration at half of the fitted maximal effect). A digest of the protocol: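 Cells are plated and held 4hr at 37 C, compounds (DMSO) are pinned in, conditioned medium is added to stimulate the pathway, and after 24hr luciferase reagent is added for 30min before luminescence is read.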
The nature of test [3]: qHTS assay to identify small molecule agonists of the androgen receptor (AR) signaling pathway in the presence of an antagonist - cell viability counter screen (AID 1259379).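 Further: MDA-kb2 human breast cancer cells carrying an MMTV luciferase reporter; series mostly up to about 92 µM; nearly all actives have a fitted effect of over 25% in size.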 In a few lines: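 Cytotoxicity is assessed by CellTiter-Fluor in MDA-kb2 cells carrying an MMTV-driven luciferase reporter. Cells receive 3.0uM nilutamide plus compounds at 15 concentrations and incubate 16 hr at 37C without CO2 before fluorescence reading.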

The nature of test [4]: qHTS assay to identify small molecule agonists of the estrogen receptor beta (ER-beta) signaling pathway - cell viability counter screen (AID 1259380). Further: nearly all actives have a fitted effect of over 30% in size. A digest of the protocol: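 Cytotoxicity is measured in parallel with the reporter screen: after 16 hr compound exposure at 37C and a 2 hr LiveBLAzer step, CellTiter-Glo is added to the same ER-beta-UAS-bla HEK293T wells and luminescence read after 30 min.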

Test [5] is described as follows: qHTS assay to identify small molecule antagonists of the estrogen receptor beta (ER-beta) signaling pathway - cell viability counter screen (AID 1259382). Further: series mostly up to about 92 µM; nearly all actives have a fitted effect of over 55% in size. In a few lines: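 Cytotoxicity counter screen multiplexed with the beta-lactamase antagonist assay: GripTite HEK293T ER-beta-bla cells were treated 16 hr with test chemicals in the presence of 1nM 17-beta-estradiol, and viability was measured by CellTiter-Glo.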

The nature of test [6]: qHTS assay to identify small molecule agonists or antagonists of the thyroid stimulating hormone receptor (TSHR) signaling pathway - wild type cell line counter screen (AID 1259384; calls by dose curve). In a few lines:
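Wild-type Hek293 cells, 800/well, 18 h at 37C, then compound with Ro20-1724 for 30 min RT. cAMP by HTRF (cAMP-d2/anti-cAMP cryptate), 1 h RT, fluorescence read. 15 concentrations, triplicates.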

Test [7] concerns the target Thyrotropin receptor (Homo sapiens) (UniProt P16473). As to the kind of experiment: qHTS assay to identify small molecule antagonists of the thyroid stimulating hormone receptor (TSHR) signaling pathway (AID 1259385; calls by dose curve; further: nearly all actives have a fitted effect of over 20% in size). A digest of the protocol: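 TSHR-HEK293 cells (800/well) plated 18 h, then compounds with Ro20-1724 and TSH at 1.5 ng/mL final, 30 min at room temperature. cAMP quantified by HTRF (cAMP-d2/anti-cAMP-cryptate, 1 h); 15 concentrations in triplicate.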

The target of test [8] is Progesterone receptor (Homo sapiens) (UniProt P06401). The experiment in a line: qHTS assay to identify small molecule agonists of the progesterone receptor (PR) signaling pathway (AID 1346784; calls by dose curve; further: nearly all actives have a fitted effect of over 30% in size). A digest of the protocol: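 PR-UAS-bla HEK 293T cells (beta-lactamase reporter under UAS) in 2% charcoal-stripped FBS, dosed with 23 nL compound after 6 hr, incubated 16hr at 37C. LiveBLAzer B/G FRET substrate added, fluorescence read after 2 hours.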

Test [9] shares this target. As to the kind of experiment: qHTS assay to identify small molecule antagonists of the progesterone receptor (PR) signaling pathway (AID 1346795; active means well fitted inhibition curve with a large enough effect in the signal ratio in the repeat runs, not every such curve was filed as active; the % refers to the signal ratio; further: potency means the concentration at half of the fitted maximal effect). A digest of the protocol: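 PR-UAS-bla HEK293T cells with beta-lactamase reporter under UAS control, in 2% charcoal-stripped FBS, treated with compounds plus 1 nM promegestone (R5020, final) for 16 hr at 37C. Read-out: FRET beta-lactamase substrate fluorescence after 2 hr at room temperature.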

Test [10] is described as follows: qHTS assay to identify small molecule antagonists of the TGF-beta/Smad signaling pathway - cell viability counter screen (AID 1346824). Further: nearly all actives have a fitted effect of over 50% in size. In a few lines: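 SBE-bla HEK 293T cells, incubated overnight, then compound plus 0.25 ng/mL TGF-beta1 (stock added) for 5 hr at 37 C. Viability was read in the same wells by CellTiter-Glo luminescence after 30 min at room temperature.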

The nature of test [11]: qHTS assay to identify small molecule agonists of the TGF-beta/Smad signaling pathway - cell viability counter screen (AID 1346829). Further: top concentration of the series differs between compounds; nearly all actives have a fitted effect of over 45% in size. A digest of the protocol: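 Compound-treated SBE-bla HEK 293T cells (5 hr, 37 C) were assessed for viability with CellTiter-Glo in parallel with the reporter read.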
For test [12], the target named is Thyrotropin-releasing hormone receptor (Homo sapiens) (UniProt P34981). As to the kind of experiment: qHTS assay to identify small molecule antagonists of the thyrotropin-releasing hormone receptor (TRHR) signaling pathway (AID 1346877; active means well fitted inhibition curve with a large enough effect in the repeat runs, not every such curve was filed as active; further: series mostly up to about 51 µM). In a few lines:
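Antagonism is measured as suppression of the calcium response to 1 nM TRH in TRHR-HEK293 cells that have been dye-loaded for 2 h at 37 °C after overnight plating. Each compound is tested at 15 concentrations in triplicate.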

Test [13] is described as follows: qHTS assay to identify small molecule agonists of the estrogen receptor alpha (ER-alpha) signaling pathway in the presence of an antagonist - cell viability counter screen (AID 1259386).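 Further: series mostly up to about 92 µM; cells exposed to compounds for 22 h at 37 °C before the viability read; nearly all actives have a fitted effect of over 30% in size.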 A digest of the protocol: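 Cytotoxicity was measured in parallel with the ERE-luciferase agonist screen, in the same wells. The cells were VM7Luc4E2, which endogenously express ER-alpha, and treatment was with compounds plus 10.0nM ICI-182,780 for 22hr.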

A short description of test [14]: qHTS assay to identify small molecule antagonists of the progesterone receptor (PR) signaling pathway - cell viability counter screen (AID 1346798). Further: series mostly up to about 92 µM; nearly all actives have a fitted effect of over 50% in size. A digest of the protocol:
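PR-UAS-bla HEK293T cells, 3,000/well in 2% charcoal-stripped FBS medium, dosed with compounds plus R5020 agonist and incubated 16 h at 37C. Viability then measured in the same wells by CellTiter-Glo luminescence after 30 min at RT.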

Test [15] in a line: qHTS assay to identify small molecule agonists of the TGF-beta/Smad signaling pathway (AID 1346859; active means well fitted activation curve with a large enough effect in the signal ratio in the repeat runs, not every such curve was filed as active; the % refers to the signal ratio; further: series mostly up to about 77 µM). In a few lines:
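SBE-bla HEK293T cells plated overnight, then compound exposure for 5 h at 37 C. Beta-lactamase reporter read with LiveBLAzer B/G FRET substrate after 2 h at room temperature, fluorescence at 405 nm excitation, 460/530 nm emission.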

Test [16] addresses Estrogen receptor beta (Homo sapiens) (UniProt Q92731). As to the kind of experiment: qHTS assay to identify small molecule agonists of the estrogen receptor beta (ER-beta) signaling pathway (AID 1259377; active means well fitted activation curve with a large enough effect in the signal ratio in the repeat runs, not every such curve was filed as active; the % refers to the signal ratio). In a few lines: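 ER-beta-UAS-bla HEK293T cells in medium with 2% charcoal-stripped FBS were exposed to compounds for 16 h at 37C. Beta-lactamase reporter activity was read as fluorescence after 2 h with LiveBLAzer B/G FRET substrate at room temperature.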

Test [17] has the same target. As to the kind of experiment: qHTS assay to identify small molecule antagonists of the estrogen receptor beta (ER-beta) signaling pathway (AID 1259378; active means well fitted inhibition curve with a large enough effect in the signal ratio in the repeat runs, not every such curve was filed as active; the % refers to the signal ratio). In a few lines: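 ER-beta-UAS-bla HEK293T cells in 2% charcoal-stripped FBS medium treated with compound plus 1nM final 17-beta-estradiol for 16 hr at 37C. Beta-lactamase reporter read by FRET substrate fluorescence after 2 hours at room temperature.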

For test [18], the target named is Estrogen receptor (Homo sapiens) (UniProt P03372). As to the kind of experiment: qHTS assay to identify small molecule agonists of the estrogen receptor alpha (ER-alpha) signaling pathway in the presence of an antagonist (AID 1259383; calls by dose curve; further: top concentration of the series differs between compounds; nearly all actives have a fitted effect of over 15% in size). In a few lines: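 Agonist-mode confirmation in the presence of the ER antagonist ICI-182,780 at 10.0nM final. Breast-derived VM7Luc4E2 reporter cells were exposed to compounds for 22hr, and ERE-driven luciferase was quantified by luminescence.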

Test [19] can be described thus: qHTS assay to identify small molecule agonists of the progesterone receptor (PR) signaling pathway - cell viability counter screen (AID 1346799; calls by dose curve; further: nearly all actives have a fitted effect of over 45% in size). In a few lines: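 Counter screen in the PR-UAS-bla HEK293T wells (2% charcoal-stripped FBS, 16 h compound exposure at 37 C) after the bla read. CellTiter-Glo added, 30 min at room temperature, luminescence read as cell viability.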

The target in test [20] is Androgen receptor (Homo sapiens) (UniProt P10275). As to the kind of experiment: qHTS assay to identify small molecule agonists of the androgen receptor (AR) signaling pathway in the presence of an antagonist (AID 1259381; calls by dose curve; further: nearly all actives have a fitted effect of over 15% in size). A digest of the protocol: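 Agonist-mode confirmation screen: human MDA-kb2 cells stably expressing luciferase under an MMTV promoter bearing AR and GR response elements, co-treated with 3.0uM nilutamide (final). Luminescence measured after 16hr compound incubation.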
Chain of Androgen receptor (Homo sapiens) (P10275 whole entry, looked up): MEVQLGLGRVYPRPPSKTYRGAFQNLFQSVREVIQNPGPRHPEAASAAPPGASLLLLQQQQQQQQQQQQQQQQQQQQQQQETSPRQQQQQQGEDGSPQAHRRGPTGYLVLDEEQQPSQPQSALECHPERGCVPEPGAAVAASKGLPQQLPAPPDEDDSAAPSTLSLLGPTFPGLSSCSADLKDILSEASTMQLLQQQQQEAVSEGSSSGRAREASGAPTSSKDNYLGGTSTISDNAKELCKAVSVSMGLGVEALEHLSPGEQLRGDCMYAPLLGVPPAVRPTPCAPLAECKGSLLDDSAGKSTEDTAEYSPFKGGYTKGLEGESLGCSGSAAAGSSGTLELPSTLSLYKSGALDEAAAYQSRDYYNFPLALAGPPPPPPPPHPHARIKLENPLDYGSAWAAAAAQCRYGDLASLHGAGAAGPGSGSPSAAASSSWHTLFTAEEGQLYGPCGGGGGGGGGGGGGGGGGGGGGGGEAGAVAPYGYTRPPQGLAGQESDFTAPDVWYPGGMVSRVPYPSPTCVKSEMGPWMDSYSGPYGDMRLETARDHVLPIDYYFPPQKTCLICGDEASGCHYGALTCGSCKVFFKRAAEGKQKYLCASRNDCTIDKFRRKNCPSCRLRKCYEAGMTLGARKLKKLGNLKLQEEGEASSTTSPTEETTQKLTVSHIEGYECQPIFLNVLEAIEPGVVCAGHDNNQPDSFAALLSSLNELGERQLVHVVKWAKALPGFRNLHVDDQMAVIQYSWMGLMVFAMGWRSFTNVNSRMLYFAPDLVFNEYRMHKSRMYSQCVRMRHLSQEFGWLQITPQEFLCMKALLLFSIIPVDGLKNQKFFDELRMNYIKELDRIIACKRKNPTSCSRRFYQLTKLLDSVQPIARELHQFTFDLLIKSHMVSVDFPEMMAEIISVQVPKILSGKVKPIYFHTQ

Chain of Estrogen receptor beta (Homo sapiens) (Q92731 whole entry, looked up): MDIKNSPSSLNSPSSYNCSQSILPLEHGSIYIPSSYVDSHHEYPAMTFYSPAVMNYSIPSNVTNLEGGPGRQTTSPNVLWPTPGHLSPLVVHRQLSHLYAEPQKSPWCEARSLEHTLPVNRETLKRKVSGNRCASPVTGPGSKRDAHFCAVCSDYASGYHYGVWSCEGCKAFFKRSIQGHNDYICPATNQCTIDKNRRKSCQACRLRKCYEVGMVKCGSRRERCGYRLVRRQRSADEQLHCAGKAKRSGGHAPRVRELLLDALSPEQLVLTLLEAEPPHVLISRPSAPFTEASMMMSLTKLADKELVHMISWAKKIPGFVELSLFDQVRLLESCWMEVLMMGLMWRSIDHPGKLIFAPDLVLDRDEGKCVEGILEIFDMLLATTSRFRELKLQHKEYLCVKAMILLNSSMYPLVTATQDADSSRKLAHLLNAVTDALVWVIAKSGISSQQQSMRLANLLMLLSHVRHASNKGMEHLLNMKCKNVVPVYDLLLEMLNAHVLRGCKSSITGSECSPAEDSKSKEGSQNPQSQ
Chain of Estrogen receptor (Homo sapiens) (P03372 whole entry, looked up): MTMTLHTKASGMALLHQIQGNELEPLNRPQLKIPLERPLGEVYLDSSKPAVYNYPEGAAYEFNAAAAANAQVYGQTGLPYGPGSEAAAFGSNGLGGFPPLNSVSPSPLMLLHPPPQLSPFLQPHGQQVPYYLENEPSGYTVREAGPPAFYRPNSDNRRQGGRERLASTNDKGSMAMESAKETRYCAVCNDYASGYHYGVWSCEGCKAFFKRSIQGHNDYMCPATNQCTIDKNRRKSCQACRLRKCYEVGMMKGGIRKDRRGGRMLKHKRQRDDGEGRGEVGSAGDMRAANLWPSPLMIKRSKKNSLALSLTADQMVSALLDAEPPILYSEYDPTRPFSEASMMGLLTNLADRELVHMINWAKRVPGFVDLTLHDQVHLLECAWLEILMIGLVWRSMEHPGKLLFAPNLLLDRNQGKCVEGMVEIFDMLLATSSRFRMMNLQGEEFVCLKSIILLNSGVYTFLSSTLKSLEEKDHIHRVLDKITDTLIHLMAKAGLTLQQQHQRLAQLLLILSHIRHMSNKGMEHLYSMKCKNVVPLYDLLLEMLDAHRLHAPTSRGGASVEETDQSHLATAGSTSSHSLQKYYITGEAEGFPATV
Chain of Thyrotropin-releasing hormone receptor (Homo sapiens) (P34981 whole entry, looked up): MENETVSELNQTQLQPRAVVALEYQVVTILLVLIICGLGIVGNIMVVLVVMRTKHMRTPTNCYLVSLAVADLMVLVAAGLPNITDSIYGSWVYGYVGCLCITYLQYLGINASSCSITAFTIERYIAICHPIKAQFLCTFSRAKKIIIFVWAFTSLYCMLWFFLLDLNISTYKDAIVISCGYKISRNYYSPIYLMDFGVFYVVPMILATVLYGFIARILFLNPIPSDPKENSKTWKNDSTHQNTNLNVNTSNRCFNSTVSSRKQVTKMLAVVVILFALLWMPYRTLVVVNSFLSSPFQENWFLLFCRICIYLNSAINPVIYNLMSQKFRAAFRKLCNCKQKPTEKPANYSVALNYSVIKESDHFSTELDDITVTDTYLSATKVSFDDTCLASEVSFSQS
Chain of Thyrotropin receptor (Homo sapiens) (P16473 whole entry, looked up): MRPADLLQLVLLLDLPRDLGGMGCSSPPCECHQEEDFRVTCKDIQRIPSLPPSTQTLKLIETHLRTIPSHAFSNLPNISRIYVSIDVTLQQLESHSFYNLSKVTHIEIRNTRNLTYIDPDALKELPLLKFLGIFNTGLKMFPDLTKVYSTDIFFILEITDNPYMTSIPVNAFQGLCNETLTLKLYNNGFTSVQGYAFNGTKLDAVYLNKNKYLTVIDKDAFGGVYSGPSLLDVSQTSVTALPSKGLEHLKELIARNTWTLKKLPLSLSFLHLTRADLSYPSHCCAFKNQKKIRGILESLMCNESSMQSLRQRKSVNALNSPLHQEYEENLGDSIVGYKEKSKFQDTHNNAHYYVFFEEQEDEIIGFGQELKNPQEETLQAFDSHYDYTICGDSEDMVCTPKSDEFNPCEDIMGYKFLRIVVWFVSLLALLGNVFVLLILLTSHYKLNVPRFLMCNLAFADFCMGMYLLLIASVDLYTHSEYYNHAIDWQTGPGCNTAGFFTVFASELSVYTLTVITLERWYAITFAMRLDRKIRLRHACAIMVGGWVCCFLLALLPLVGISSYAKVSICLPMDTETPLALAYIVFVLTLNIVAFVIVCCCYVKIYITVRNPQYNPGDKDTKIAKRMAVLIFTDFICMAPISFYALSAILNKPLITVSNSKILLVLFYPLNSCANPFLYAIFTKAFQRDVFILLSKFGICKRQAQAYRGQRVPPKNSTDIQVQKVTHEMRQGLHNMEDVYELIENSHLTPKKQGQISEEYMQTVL
Chain of Progesterone receptor (Homo sapiens) (P06401 whole entry, looked up): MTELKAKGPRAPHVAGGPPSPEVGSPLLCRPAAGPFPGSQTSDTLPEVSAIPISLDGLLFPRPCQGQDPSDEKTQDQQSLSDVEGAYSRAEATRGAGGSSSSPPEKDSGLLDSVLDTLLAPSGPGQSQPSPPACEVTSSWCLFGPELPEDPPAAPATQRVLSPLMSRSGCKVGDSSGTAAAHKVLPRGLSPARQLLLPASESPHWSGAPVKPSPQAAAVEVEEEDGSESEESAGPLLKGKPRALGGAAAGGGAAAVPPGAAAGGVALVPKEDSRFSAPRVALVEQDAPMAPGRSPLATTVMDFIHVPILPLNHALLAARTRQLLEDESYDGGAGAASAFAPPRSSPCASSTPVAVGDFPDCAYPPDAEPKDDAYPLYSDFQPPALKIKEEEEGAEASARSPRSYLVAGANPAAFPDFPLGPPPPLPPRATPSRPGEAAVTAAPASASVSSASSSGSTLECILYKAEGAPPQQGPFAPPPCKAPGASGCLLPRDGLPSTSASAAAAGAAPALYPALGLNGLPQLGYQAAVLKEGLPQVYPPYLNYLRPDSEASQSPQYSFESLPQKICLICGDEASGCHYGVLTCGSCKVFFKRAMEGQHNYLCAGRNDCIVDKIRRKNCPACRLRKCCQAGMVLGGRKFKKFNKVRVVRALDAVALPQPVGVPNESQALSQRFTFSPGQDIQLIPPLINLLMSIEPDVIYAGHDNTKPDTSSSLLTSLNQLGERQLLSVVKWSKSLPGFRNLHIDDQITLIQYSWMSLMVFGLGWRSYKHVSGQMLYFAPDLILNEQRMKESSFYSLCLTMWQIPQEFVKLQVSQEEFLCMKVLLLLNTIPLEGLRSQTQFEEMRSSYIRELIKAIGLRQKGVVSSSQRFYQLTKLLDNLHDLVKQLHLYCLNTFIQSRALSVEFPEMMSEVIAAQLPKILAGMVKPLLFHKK

For `CC(C)(C)c1ccc(O)c(O)c1`, the compound was called inactive in [1], in [6], in test [11] and in [12]. For the same compound, the Potency is 15.9 µM (active) and 6.86 µM (active) in test [2]; 50.2 µM (active) and 44.5 µM (active) in [9]. The Potency entry in test [3], in [4], in test [5], in [7], in test [8] and in test [10] was “inactive” in each case.
Take `O=C(CCCN1CCC(O)(c2cccc(C(F)(F)F)c2)CC1)c1ccc(F)cc1`: the outcome in test [1], in [6], in test [15] and in test [12] was inactive. The Potency entry in test [2], in [3], in test [13], in test [8], in test [14] and in [10] was “inactive” each time.
Consider `CCOC(=O)c1cccc(N)c1`, for which the compound was classed as inactive in [1], in [16], in [17], in test [6], in [11] and in [15]. Moreover, the compound was classed as inactive in test [12]. Moreover, the Potency result in test [3], in [4], in [5], in test [18], in test [7] and in test [13] was “inactive” each time. Moreover, the Potency result in [8], in test [9], in [14], in test [19] and in [10] was “inactive” each time.
As for `CC/C=C\CC/C=C/CO`, the result in test [1], in test [11] and in test [12] was inactive. Further, the Potency entry in test [2], in test [3], in [4], in test [5], in [13] and in test [8] was “inactive” in each case. Further, the Potency result in [9], in test [14], in test [19] and in test [10] was “inactive” throughout.
For the compound `O=C(O)CCCl`, the compound was called inactive in [1], in test [16], in [17], in test [6], in test [11] and in [15]. Moreover, the call in test [12] was inactive. The Potency result in [3], in test [4], in [5], in test [18], in test [7] and in test [13] was “inactive” throughout. The Potency entry in test [8], in [9], in test [14], in test [19] and in [10] was “inactive” throughout.
As to `OC(CCN1CCCCC1)(c1ccccc1)C1CC2C=CC1C2` (stereo not given), the outcome in [1], in test [15] and in test [12] was inactive. Further, in [2], the Potency was 16.8 µM (active). Moreover, the Potency entry in test [5], in test [18], in test [13], in [8], in test [9] and in [14] was “inactive” throughout. The Potency result in [19] and in test [10] was “inactive” throughout.
As for `NC(=O)c1ccc([N+](=O)[O-])cc1`, the call in test [1], in test [6], in [11] and in test [15] was inactive. Besides, the Potency result in test [2], in test [3], in test [4], in test [5], in test [7] and in test [13] was “inactive” throughout. The Potency entry in test [8], in test [14], in [19] and in test [10] was “inactive” each time.
Regarding `CO[C@]12C[C@@H](COC(=O)c3cncc(Br)c3)CN(C)[C@@H]1Cc1cn(C)c3cccc2c13`, the compound was called inactive in test [1], in test [6], in [11], in [15] and in test [12]. Moreover, the Potency entry in test [2], in [4], in test [20], in test [5], in test [7] and in test [13] was “inactive” each time. The Potency result in test [8], in [9], in [19] and in [10] was “inactive” each time.
Turning to `COC(=O)[C@@H](N)Cc1ccc(O)c(O)c1`, the outcome in test [1], in test [16], in test [17], in [6], in [11] and in test [15] was inactive. In addition, in test [12], the compound was classed as inactive. The Potency entry in [3], in test [4], in test [20], in test [5], in [7] and in [13] was “inactive” throughout. The Potency result in test [8], in test [9], in [14], in [19] and in test [10] was “inactive” in each case.
